According to PubChem BioAssay (EPA / NIEHS):
Where “and” joins values, the source holds several entries; their conditions need not be identical. Identical values can stand only once. Where a structure was tested more than once in an assay, its records may differ in their call. Calls of active or inactive are those of the source. Rule for the calls: active = hit-call score of the fitted dose curve at least 0.9, where 1 is the maximum; inactive = score below 0.9.

experiment: ATG_AP_1_CIS: Attagene CIS-FACTORIAL HepG2 Assay for human Activator Protein 1 (AP-1) (AID 2282931); conditions: HepG2 Attagene cis-factorial AP-1 reporter mRNA; actives raise or lower the signal
Description: ATG_CIS is a cell-based, multiplexed-readout assay that uses HepG2, a human liver cell line, with measurements taken at 24 hours after chemical dosing in a 24-well plate.ATG_AP_1_CIS is one of 52 assay component(s) measured or calculated from the ATG_CIS assay. It is designed to make measurements of mRNA induction, a form of inducible reporter, as detected with fluorescence intensity signals by Reverse transcription polymerase chain reaction (RT-PCR) and Capillary electrophoresis technology.Data from the assay component ATG_AP_1_CIS was analyzed into 1 assay endpoint. This assay endpoint, ATG_AP_1_CIS, was analyzed with bidirectional fitting relative to DMSO as the negative control and baseline of activity. Using a type of inducible reporter, measures of mRNA for gain or loss-of-signal activity can be used to understand the reporter gene at the transcription factor-level as they relate to the gene FOS and JUN. Furthermore, this assay endpoint can be referred to as a primary readout, because this assay has produced multiple assay endpoints where this one serves a reporter gene function. To generalize the intended target to other relatable targets, this assay endpoint is annotated to the dna binding intended target family, where the subfamily is basic leucine zipper.
Human liver HepG2 cells are transiently transfected with multiple reporter transcription units (MRTUs) in 6-well plates using FuGene 6 reagent (Roche; 3 ml FuGene/1 mg DNA). The MRTU constructs are regulated by a cis-regulating element (promoter). […] A major difference between the CIS and TRANS system is that in CIS activities of endogenous TFs are measured, whereas the TRANS assay evaluates changes in activities of exogenous, chimeric NR-Gal4 proteins. […] At the end of 24 hour incubation, total RNA was isolated using TriZol reagent (Invitrogen). The isolated RNA is then reverse-transcribed using oligo(dT) primer and Mo-MLV reverse transcriptase (Invitrogen) with DNAse I (Ambion) treatment for 30 min. The one-tenth of the produced cDNA was amplified by PCR using Taq DNA polymerase (Invitrogen) and two reporter sequence-specific primers. The PCR products were fluorescently labeled by primer extension with 6-arboxyfluorescein (6-FAM) 5'-labeled reporter sequence-specific primer (2 min at 95 C, 20 s at 68 C and 10 min at 72 C) and these products were digested with 5U of HpaI (New England Biolabs) for 2h at 37 C. The fragments were purified using Qiaquick PCR columns (Qiagen), analyzed on an ABI 3130xL genetic analyzer (Applied Biosystems) with peak positions identified by using a set of X-rhodamine (ROX)-labeled MapMarker1000 molecular weight standards (BioVentures). The raw capillary electrophoresis data was processed using Attagraph software (Attagene).

| Compound | outcome | AC50 |
| --- | --- | --- |
| CCCCCCCC(=O)O | inactive |  |
| CCCCC(CC)COC(=O)CCCCC(=O)OCC(CC)CCCC (stereo not given) | inactive |  |
| CCC(C)(C)C1CCC(O)CC1 (stereo not given) | inactive |  |
| CCCCC[C@H](O)CC(=O)CCc1ccc(O)c(OC)c1 | inactive |  |
| CC(O)C(=O)O (stereo not given) | inactive |  |
| OCCC(F)(F)C(F)(F)C(F)(F)C(F)(F)C(F)(F)C(F)(F)C(F)(F)C(F)(F)F | inactive | 39.1 µM (active) |
| c1ccc2c(c1)ccc1ccccc12 | inactive |  |
| OCCC(F)(F)C(F)(F)C(F)(F)C(F)(F)C(F)(F)C(F)(F)F | inactive | 77.3 µM (active) |
| NC(=O)N1C(=O)C(C(=O)c2cc(Cl)cs2)c2cc(F)c(Cl)cc21 (stereo not given) | inactive |  |
| O=[N+]([O-])c1ccc(O)cc1 | inactive |  |
| CCCOc1sc(C(=O)N2CCC(c3cc(CN)ccc3F)CC2)c(C)c1Br |  | 3.7 µM (active) |
| Cc1ccc(S(=O)(=O)O)c(C)c1 | inactive |  |
| c1ccc2cc3c(ccc4ccccc43)cc2c1 | inactive | 2.33 µM (active) |
| O=C(OCCOCCOC(=O)c1ccccc1)c1ccccc1 | inactive |  |
| COCC(C)OCC(C)O (stereo not given) | inactive |  |
| O=C(/C=C/c1ccc(O)cc1)CC(=O)/C=C/c1ccc(O)cc1 |  | 62 µM (active) |
| CC(C)(C)c1ccc(O)c(C(C)(C)C)c1 |  | 15.9 µM (active) |

| Compound | outcome | AC50 |
| --- | --- | --- |
| Cc1cc(CCN2CCN(c3nsc4ccccc34)CC2)cc2c1NC(=O)CC2(C)C |  | 3.21 µM (active) |
| CCOC(=O)CC(O)(CC(=O)OCC)C(=O)OCC | inactive |  |
| CCCCCCCCCCCCN1CCCC1=O | inactive |  |
| C[C@@H]1C[C@H]2[C@@H]3CCC4=CC(=O)C=C[C@]4(C)[C@@]3(F)[C@@H](O)C[C@]2(C)[C@@]1(O)C(=O)COP(=O)(O)O | inactive |  |
| Cc1oc(-c2ccccc2)nc1CCOc1ccc(C[C@H](Nc2ccccc2C(=O)c2ccccc2)C(=O)O)cc1 | inactive |  |
| OC1CCCCC1 | inactive |  |
| CC(C)(C)CC(C)(C)c1ccc(O)c(-n2nc3ccccc3n2)c1 |  | 58.3 µM (active) |
| CC#C[C@]1(O)CC[C@H]2[C@@H]3CCC4=CC(=O)CCC4=C3[C@@H](c3ccc(N(C)C)cc3)C[C@@]21C | inactive | 27.6 µM (active) and 66.9 µM (active) and 63.5 µM (active) |
| CN1CCC[C@H]1c1cccnc1 | inactive |  |
| Oc1cccc(O)c1 | inactive |  |
| CCCOC(=O)c1ccc(O)cc1 | inactive | 48.2 µM (active) |
| CCCCCCCCCCCCCC[N+](C)(C)C |  | 6.78 µM (active) and 7.32 µM (active) |
| CCc1ccc(CCOc2ccc(CC3SC(=O)NC3=O)cc2)nc1 (stereo not given) | inactive |  |
| CCCCCCCCCCCCc1ccccc1S(=O)(=O)O | inactive |  |
| CN1CCN(c2ccccc2/C=C2\SCCN(c3ccc(Cl)c(Cl)c3)C2=O)CC1 | inactive |  |
| CC1=C(/C=C/C(C)=C/C=C/C(C)=C/C(=O)O)C(C)(C)CCC1 | inactive | 42 µM (active) |
| CCCCCCCCC(=O)O | inactive |  |
